PubChem BioAssay (NCI)
Compounds without any hit were thinned out: in the full panel of roughly 83,000, 20% have a hit.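 Compound tested at a single concentration for 48 hours in 96-well plates; a percent growth value below 10 was scored as active.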 A number with no mark means an inactive call. Activity calls are given as the source filed them.

Tests used:
Experiment in all cases: NCI-60 one-dose screen, 48 h (100 = growth as untreated, 0 = no growth, -100 = all killed)
Settings in all cases: 10 µM unless noted
NCI-H23 lung = system: NCI-H23 lung
NCI-H226 lung = system: NCI-H226 lung
NCI-H322M lung = system: NCI-H322M lung
HOP-62 NSCLC = system: HOP-62 NSCLC
NCI-H460 lung = system: NCI-H460 lung
HOP-92 NSCLC = system: HOP-92 NSCLC
NCI-H522 lung = system: NCI-H522 lung
A549/ATCC NSCLC = system: A549/ATCC NSCLC
786-0 renal = system: 786-0 renal
COLO 205 colon = system: COLO 205 colon
DU-145 prostate = system: DU-145 prostate
K-562 leukemia = system: K-562 leukemia
MALME-3M melanoma = system: MALME-3M melanoma
MDA-MB-231 breast = system: MDA-MB-231 breast
SF-268 CNS = system: SF-268 CNS
SF-295 CNS = system: SF-295 CNS
SF-539 CNS = system: SF-539 CNS
UACC-257 melanoma = system: UACC-257 melanoma
M14 melanoma = system: M14 melanoma

Compound	growth (NCI-H23 lung) [%]	growth (NCI-H226 lung)	growth (NCI-H322M lung) [%]	growth (HOP-62 NSCLC)	growth (NCI-H460 lung) [%]	growth (HOP-92 NSCLC)	growth (NCI-H522 lung)	growth (A549/ATCC NSCLC)	growth (786-0 renal)	growth (COLO 205 colon)	growth (DU-145 prostate)	growth (K-562 leukemia)	growth (MALME-3M melanoma)	growth (MDA-MB-231 breast)	growth (SF-268 CNS)	growth (SF-295 CNS) [%]	growth (SF-539 CNS)	growth (UACC-257 melanoma)	growth (M14 melanoma)
Cc1cc(Nc2nc(-c3cccnc3)nc3ccccc23)n[nH]1	65.2	43.9%	81.3	64.1%	41.9	55.3%	43.7%	19%	55%	-10.2% (active)	74.3%	48.1%	99.1%	95.7%	58.1%	53.3	34.7%	59.7%	72.5%
CC(=O)OCC(=O)C1CCC=CC1OC(C)=O (stereo unspecified)	97.7	92.6%	88.8	86.3%	108	98.9%	75.1%	94.4%	99.2%	110%	103%	98.9%	74.2%	109%	106%	94.8	103%	92.6%	96.9%
CNC(=S)N/N=C/CSC/C=N/NC(=S)NC	85.2	104%	106	90.5%	70.5	101%	18.7%	62.8%	96.1%	39.1%	88.5%	15.8%	72%	83.4%	102%	108	105%	67.7%	92.5%
O=C(N/N=C/c1ccc(O)cc1O)c1cccnc1	45.3	70.5%	29.9	43.2%	10.9	56.4%	-6.04% (active)	46.4%	37.9%	23.4%	48.4%	26.7%	61.8%	62.5%	43.6%	15.6	29.5%	-3.63% (active)	39.3%
C#Cc1nc2ccccc2c(=O)[nH]1	29.9	-58.8% (active)	29.5	-6.19% (active)	11.1	-45.8% (active)	-71.9% (active)	4.37% (active)	-64.7% (active)	-74.3% (active)	-41.8% (active)	-24.6% (active)	-64.2% (active)	-57.5% (active)	-70.4% (active)	41.3	-70.1% (active)	-21.6% (active)	-11.2% (active)
COc1ccc(-c2nc(Nc3cc(C)[nH]n3)c3ccccc3n2)cc1	60.2	41.2%	78.1	43.2%	28.5	3.24% (active)	8.31% (active)	23.9%	50%	3.04% (active)	61%	24.2%	79.9%	65.3%	37.3%	48.8	15%	52%	60.4%
C(=N\Nc1nnn(Cc2ccccc2)n1)/c1ccccc1	53.1	85%	86	67.3%	17.4	87.2%	29.2%	33.6%	63.6%	36.9%	40%	29.3%	24.7%	98.2%	46.2%	31.2	41%	43.9%	42%
CC1(C)OCC2OC3(C(=O)O)OC(C)(C)OC3C2O1 (stereo unspecified)	102	106%	93	101%	110	116%	84.6%	98.1%	103%	106%	104%	95.9%	104%	107%	101%	97	108%	90%	111%
Oc1ccccc1/C=N/Nc1ccc2ccccc2n1	45	83%	31.2	57.3%	27.2	70.9%	-9.13% (active)	44%	65.3%	31.2%	55.6%	17.8%	35.2%	57.3%	52%	33.5	42.1%	62.8%	52.3%
O=C(NC(Cc1ccccc1)C(=O)CCl)OCc1ccccc1 (stereo unspecified)	69.4	54.4%	111	87.1%	69.6	73%	6.56% (active)	116%	79.8%	80.2%	93.5%	13.7%	72.4%	73.9%	63.2%	–	62.4%	87.2%	80.1%
O=C(Nc1ccc(F)cc1)Nc1ccc(CCO)cc1	104	107%	97.7	116%	106	103%	93.8%	91.4%	109%	132%	111%	103%	94.3%	114%	109%	105	105%	102%	117%
COc1ccc(/C=N\NC(=O)c2ccncc2)cc1O	93.8	92.6%	99.3	93%	109	92.9%	81.4%	93.7%	93.7%	110%	99.4%	96.4%	78.9%	94.8%	99%	92.5	107%	89.1%	101%
CCCCCCCCCCCCN1CCCC(C)C1 (stereo unspecified)	80.3	85.3%	87.2	89.1%	106	73%	69.3%	91.4%	85.9%	82.2%	95.2%	19.2%	107%	55.8%	89.7%	–	86.4%	88.3%	82.7%
CN1CCCCC1CCN1c2ccccc2Sc2ccc(Cl)cc21 (stereo unspecified)	77.4	93.5%	59	84.3%	71.2	53.3%	65.5%	67.4%	61.1%	58.7%	67%	7.99% (active)	83.2%	65.9%	65.8%	76.6	90.9%	67.4%	45.2%
CCCCCC(=O)N(CCCC)CCCC	107	99.7%	89.4	104%	110	91.7%	97.6%	100%	104%	125%	120%	94.8%	96.8%	99.7%	115%	88.2	97.4%	92.1%	104%
COc1cccc(-n2cc(-c3nc(Nc4cc(C)[nH]n4)c4ccccc4n3)nn2)c1	61.1	49.9%	52.2	50.2%	44.9	35.8%	9.97% (active)	35.9%	51.4%	85.8%	66.4%	27%	42.9%	63.4%	64.1%	37.7	52.9%	83.4%	54.1%
CCOC(=O)c1nc(Nc2cc(C)[nH]n2)c2ccccc2n1	95.1	81%	90.7	103%	79.7	86.3%	92.2%	96.5%	82.6%	104%	109%	99.9%	116%	108%	101%	107	95.5%	106%	80.9%
